For 13 compounds, Potency, activity change, negative = inhibition and activation results are on record in PubChem BioAssay (Tox21).

A short description of assay [1]: qHTS assay to identify small molecule agonists of the endoplasmic reticulum stress response signaling pathway (AID 1159516; active = well fitted activation curve with a large enough effect in the signal ratio in the repeat runs, not every such curve was filed as active; the % refers to the signal ratio; also: % is scaled to controls: 0 for no effect and ±100 for the full control effect). The method in brief:
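CellSensor ESRE-bla HeLa cells, 1,500 per well, plated overnight, then exposed to compounds for 5 hr at 37 C. Beta-lactamase reporter read with LiveBLAzer B/G FRET substrate after 2 hr at room temperature, 405 nm excitation, 460 and 530 nm emission.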

Assay [2] is described as follows: qHTS assay to identify small molecule agonists of the endoplasmic reticulum stress response signaling pathway - cell viability counter screen (AID 1159517).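 Also: HeLa cells carrying an ER stress response element beta-lactamase reporter; series mostly up to about 61 µM; % is scaled to controls: 0 for no effect and ±100 for the full control effect; nearly all actives have a fitted effect of over 50% in size.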 Summed up:
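Luminescence readout: CellTiter-Glo, 30 min RT, same wells as the ESRE-bla reporter read. HeLa ESRE-bla, 1,500 cells/well, o/n 37 C; cpd 5 hr 37 C/5% CO2.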

The nature of assay [3]: qHTS assay to identify small molecule agonists of the AP-1 signaling pathway (AID 1159526). Also: % is scaled to controls: 0 for no effect and ±100 for the full control effect.
The nature of assay [4]: qHTS assay to identify small molecule agonists of the vitamin D receptor (VDR) signaling pathway - cell viability counter screen (AID 743224; active = well fitted curve in the direction sought with a large enough effect in the repeat runs; an effect the other way counts as inactive or inconclusive; also: nearly all actives have a fitted effect of over 50% in size; also: potency is read from the fitted curve at half-maximal effect). Summed up:
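VDR-bla cells, 4 h after plating, exposed to compounds for 16 h at 37C; viability then read in the same wells as CellTiter-Glo luminescence after 30 min at room temperature, following the bla FRET read.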

The nature of assay [5]: qHTS assay to identify small molecule antagonists of the vitamin D receptor (VDR) signaling pathway - cell viability counter screen (AID 743225; active = well fitted curve in the direction sought with a large enough effect in the repeat runs; an effect the other way counts as inactive or inconclusive; also: nearly all actives have a fitted effect of over 50% in size; also: potency is read from the fitted curve at half-maximal effect). The method in brief:
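VDR-UAS-bla HEK 293T cells were plated and incubated 4 h at 37C, then dosed with compound plus 3 nM (final) 1-alpha,25-dihydroxyvitamin D3 for 16 h. After the 2 h beta-lactamase read, viability in the same wells was read as CellTiter-Glo luminescence after 30 min at room temperature.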

The nature of assay [6]: qHTS assay to identify small molecule antagonists of the retinoid-related orphan receptor gamma (ROR-gamma) signaling pathway - cell viability counter screen (AID 1159520; active = well fitted curve in the direction sought with a large enough effect in the repeat runs; an effect the other way counts as inactive or inconclusive; also: nearly all actives have a fitted effect of over 50% in size; also: potency is read from the fitted curve at half-maximal effect). The method in brief: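 Tet-on ROR gamma CHO cells (1,000/well) were plated 4 hr, given compounds in DMSO for 2 hr at 37 C, then induced with 1 uM final doxycycline for 16 hr. Viability was read as ATP by CellTiter-Glo luminescence after 30 min.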

Assay [7] has as its target Retinoic acid receptor RXR-alpha (Homo sapiens) (UniProt P19793). The experiment in a line: qHTS assay to identify small molecule agonists of the RXR signaling pathway (AID 1159527). Also: % is scaled to controls: 0 for no effect and ±100 for the full control effect; nearly all actives have a fitted effect of over 35% in size. The method in brief: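 GeneBLAzer RXR-alpha-UAS-bla HEK 293T cells in 2% charcoal-stripped FBS medium were exposed to compounds for 16 hr at 37 C in agonist mode. Beta-lactamase reporter read as 460/530 nm FRET ratio after 2 hr substrate loading.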

In assay [8] the target is Nuclear receptor ROR-gamma (Homo sapiens) (UniProt P51449). The experiment in a line: qHTS assay to identify small molecule antagonists of the retinoid-related orphan receptor gamma (ROR-gamma) signaling pathway (AID 1159521; active = well fitted curve in the direction sought with a large enough effect in the repeat runs; an effect the other way counts as inactive or inconclusive). The method in brief: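 Tet-on ROR-gamma CHO cells with ROR response element-luciferase reporter; compounds added 2 hr before 1 uM doxycycline induction, then 16 hr at 37 C. Antagonism scored as decreased ONE-Glo luminescence.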

The nature of assay [9]: qHTS assay to identify small molecule agonists of the AP-1 signaling pathway - cell viability counter screen (AID 1159525). Also: nearly all actives have a fitted effect of over 55% in size. Summed up:
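ME-180 AP-1-bla, 2500 cells/well, Opti-MEM + 0.5% dialyzed FBS; overnight 37 °C; cpd 15-pt titration, 5 h 37 °C; CellTiter-Glo 30 min RT; luminescence read; normalised to TOAB and DMSO controls.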

Results filed as inconclusive are left out. Unmarked numbers belong to inactive results. Calls of active or inactive are those of the source. Unless noted, calls follow the shape of the full dose curve.

Sequence of Retinoic acid receptor RXR-alpha (Homo sapiens) (P19793 whole entry, looked up): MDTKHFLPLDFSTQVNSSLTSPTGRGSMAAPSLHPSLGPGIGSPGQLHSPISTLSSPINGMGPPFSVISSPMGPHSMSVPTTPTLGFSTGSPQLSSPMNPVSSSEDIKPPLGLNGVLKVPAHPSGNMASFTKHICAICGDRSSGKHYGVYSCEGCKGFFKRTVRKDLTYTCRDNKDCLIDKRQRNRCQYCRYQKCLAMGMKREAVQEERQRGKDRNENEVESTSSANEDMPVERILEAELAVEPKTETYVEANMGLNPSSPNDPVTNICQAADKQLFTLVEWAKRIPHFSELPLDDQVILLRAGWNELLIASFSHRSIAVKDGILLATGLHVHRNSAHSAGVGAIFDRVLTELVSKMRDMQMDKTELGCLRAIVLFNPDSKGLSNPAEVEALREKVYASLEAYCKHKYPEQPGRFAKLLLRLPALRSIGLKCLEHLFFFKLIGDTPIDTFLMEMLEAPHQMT

On to `CCCCCCCCCCO[C@@H]1O[C@H](CO)[C@@H](O)[C@H](O)[C@H]1O`, for which the Potency entry in assay [1], in [2] and in assay [3] was “inactive” in each case.

Consider `CC(C)O.CC(C)O.CCOC(=O)/C=C(\C)O.CCOC(=O)/C=C(\C)O.[Ti]`, for which the Potency entry in [4], in assay [5], in [1], in assay [2], in assay [6] and in [3] was “inactive” in each case. Also, the Potency entry in assay [7] is “inactive”.

Consider `CCCCCCCCCCCCCCCCOS(=O)(=O)O`, for which the Potency result in [2], in [6] and in [8] was “inactive” in each case.

As for `CCN(CC)c1ccc2c(-c3ccccc3C(=O)O)c3ccc(=[N+](CC)CC)cc-3oc2c1`, the Potency entry in assay [5], in assay [2] and in [8] was “inactive” in each case. The Potency in assay [6] is 19.3 µM (active).

On to `COCCCN1CCC(NC(=O)c2cc(Cl)c(N)c3c2OCC3)CC1`, for which the Potency entry in assay [4], in assay [5], in [1], in assay [2], in assay [6] and in [3] was “inactive” in each case. Besides, the Potency result in assay [7] is “inactive”.

As to `O=[N+]([O-])c1ccc(NCCO)c(OCCO)c1`, the Potency result in assay [4], in assay [2], in [6], in assay [3] and in assay [7] was “inactive” throughout.

Turning to `Cc1[nH]c(C)c(Cl)c(=O)c1Cl`, the Potency result in assay [4], in [5], in [1] and in [2] was “inactive” each time. Moreover, the activity change, negative = inhibition in [8] was -2.21% [at 19 µM]. The activation is -0.748% [at 15.8 µM] in assay [3] and 5.66% [at 15.8 µM] in assay [7].

`CN(C)C(=O)NC1(c2ccccc2)CCN(CC[C@@]2(c3ccc(F)c(F)c3)CN(C(=O)c3ccccc3)CCO2)CC1`: the Potency result in [4], in [1], in [2], in assay [6], in [9] and in assay [3] was “inactive” each time.

Regarding `CCCCC1=NC2(CCCC2)C(=O)N1Cc1ccc(-c2ccccc2-c2nn[nH]n2)cc1`, the Potency result in [5], in [1], in [2], in [9], in assay [3] and in assay [7] was “inactive” in each case.

With `CCC(=O)O[C@]1(C(=O)CCl)[C@@H](C)C[C@H]2[C@@H]3CCC4=CC(=O)C=C[C@]4(C)[C@@]3(F)[C@@H](O)C[C@@]21C`, the Potency result in [4], in assay [5], in assay [1], in assay [2], in [6] and in assay [3] was “inactive” each time. Further, the Potency result in assay [7] was “inactive”.

For the compound `COc1ccc(C(=O)c2ccc(OC)cc2O)c(O)c1`, the Potency result in assay [5], in assay [1], in [2], in [8], in [9] and in assay [3] was “inactive” each time.

As for `CCN(CC)CCNc1ccc(CNC=O)c2sc3ccc(OC)cc3c(=O)c12`, the Potency in [4] was 54.9 µM (active); in assay [5], 43.6 µM (active); in assay [6], 54.5 µM (active). The Potency entry in assay [1], in assay [2] and in assay [3] was “inactive” throughout.

As for `Cc1cccc(C)c1NC(=O)CN(CC(=O)O)CC(=O)O`, the Potency entry in [4], in [5], in [1], in assay [2], in assay [6] and in [9] was “inactive” each time. For the same compound, the Potency result in assay [3] and in assay [7] was “inactive” in each case.
